In article PMC5540273 (PLoS ONE, 2017):
Where two headings read alike, the source gives them in different places.

How the values were obtained:
FYN = details: concentration: 1 μM,replicates: in singlicate; n = 1
GAK = details: concentration: 1 μM,replicates: in singlicate; n = 1
GCN2(Kin.Dom.2,S808G) = system: T1, GCN2(Kin.Dom.2,S808G); details: concentration: 1 μM,replicates: in singlicate; n = 1
T1 construct: gene EIF2AK4

GRK1 = details: concentration: 1 μM,replicates: in singlicate; n = 1
GRK2 = system: T2, GRK2; details: concentration: 1 μM,replicates: in singlicate; n = 1
T2 construct: gene ADRBK1

GRK3 = system: T3, GRK3; details: concentration: 1 μM,replicates: in singlicate; n = 1
T3 construct: gene ADRBK2

GRK4 = details: concentration: 1 μM,replicates: in singlicate; n = 1
GRK7 = details: concentration: 1 μM,replicates: in singlicate; n = 1
GSK3A = details: concentration: 1 μM,replicates: in singlicate; n = 1
GSK3B = details: n = 1
[1] = concentration: 1 μM,replicates: in singlicate
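Further: KINOMEscan kinase panel screen.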

Structure (SMILES)	%Inh (FYN)	%Inh (GAK)	%Inh (GCN2(Kin.Dom.2,S808G))	%Inh (GRK1)	%Inh (GRK2)	%Inh (GRK3)	%Inh (GRK4)	%Inh (GRK7)	%Inh (GSK3A)	%Inh (GSK3B; [1])	%Inh (GSK3B; 1 µM)
Cc1cccc(-c2nc(Nc3ccncc3)c3sccc3n2)n1 [GW869641]	0%	13%	5%	0%	17%	11%	15%	42%	0%	40%	–
Cc1ccc(Nc2ccnc(Nc3ccc4c(c3)CS(=O)(=O)C4)n2)cc1O.Cl [GW579362]	97.9%	87%	98.4%	2%	0%	22%	82%	0%	63%	23%	–
CN(c1cccc(CNc2nc(Nc3ccc4c(c3)CC(=O)N4)ncc2C(F)(F)F)c1)S(C)(=O)=O	0%	33%	10%	25%	0%	0%	19%	0%	35%	0%	–
O=C(Nc1ccc(Oc2ccc3nc(NC(=O)C4CC4)cn3n2)c(F)c1)c1cccn(-c2ccccc2)c1=O	15%	0%	20%	0%	0%	0%	21%	0%	25%	0%	–
Cc1nnc(-c2ccc3occ(-c4ccc(S(C)=O)cc4)c3n2)o1 (stereo not shown)	0%	5%	0%	0%	0%	0%	33%	0%	40%	0%	–
COc1cccc(C2=C(Nc3cccc(Cl)c3)C(=O)NC2=O)c1 [SB-341556]	25%	12%	0%	27%	0%	22%	27%	0%	70%	–	35%
C[C@@H](Oc1cc(-n2cnc3cc(-c4ccncc4)ccc32)sc1C(N)=O)c1ccccc1Cl [GSK479719]	29%	59%	69%	100%	0%	62%	62%	0%	13%	24%	–
